Growth data for nine molecules are collected here from PubChem BioAssay (NCI).

About 83,000 compounds went through this panel and 20% of them were active in at least one assay; those are over-represented in the sample as a whole.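 96-well plates, one dose, 48 hours. Percent growth reported; active if below 10.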 Unmarked numbers belong to inactive results. Calls of active or inactive are those of the source.

Holding throughout (assay): NCI-60 one-dose screen, 48 h (100 = growth as untreated, 0 = no growth, -100 = all killed)
The test system of one assay is NCI-H23 lung. Particulars: 10 µM unless noted.
Another assay deals with NCI-H226 lung. The following applies: 10 µM unless noted.
A further assay relates to NCI-H322M lung. The following applies: 10 µM unless noted.
Another assay concerns HOP-62 NSCLC. The following applies: 10 µM unless noted.
Another assay concerns A549/ATCC NSCLC. Particulars: 10 µM unless noted.
The next assay concerns 786-0 renal. The following applies: 10 µM unless noted.
Another assay has as its system COLO 205 colon. Particulars: 10 µM unless noted.
The test system of the next assay is DU-145 prostate. Particulars: 10 µM unless noted.
The next assay has as its system K-562 leukemia. The following applies: 10 µM unless noted.
Another assay has as its system MALME-3M melanoma. The following applies: 10 µM unless noted.
A further assay deals with MDA-MB-231 breast. Particulars: 10 µM unless noted.
The test system of another assay is RXF 393 renal. The following applies: 10 µM unless noted.
For another assay, the system named is SF-268 CNS. Particulars: 10 µM unless noted.
The subject of a further assay is SF-295 CNS. The following applies: 10 µM unless noted.
A further assay concerns SF-539 CNS. The following applies: 10 µM unless noted.
A further assay has as its system UACC-257 melanoma. The following applies: 10 µM unless noted.
Another assay concerns M14 melanoma. The following applies: 10 µM unless noted.
A further assay relates to NCI-H522 lung. The following applies: 10 µM.
The test system of the next assay is HOP-92 NSCLC. Particulars: 10 µM.
In a further assay the test system is NCI-H460 lung. The following applies: 10 µM unless noted.

As to `CCCCCCCCCCCCCCCCNC(=S)N/N=C/c1ccc(O)cc1O`, the growth in the assay on NCI-H23 lung is 77.1%; in the assay on NCI-H226 lung, 76%; in the assay with NCI-H322M lung it was 95.2%; in the assay with HOP-62 NSCLC it was 83.1%; in the assay with A549/ATCC NSCLC, 55.1%; in the assay with 786-0 renal, 73.3%. Also, the growth was 98% in the assay with COLO 205 colon; 79.2% in the assay on DU-145 prostate; 70.3% in the assay with K-562 leukemia; 100% in the assay on MALME-3M melanoma; 81% in the assay with MDA-MB-231 breast; 74.9% in the assay with RXF 393 renal. The growth with SF-268 CNS is 69%; in the assay on SF-295 CNS, 65.5%; with SF-539 CNS, 110%; with UACC-257 melanoma, 85.9%; in the assay on M14 melanoma, 61.8%.
`Cc1ncc(C(=O)Nc2ccc(CN3CCN(C)CC3)c(C(F)(F)F)c2)cc1C#Cc1c(N)ncc2ccccc12`: the growth in the assay on NCI-H23 lung is -73.1% (active); with NCI-H226 lung it was -79.1% (active); with NCI-H322M lung, -99% (active); in the assay on HOP-62 NSCLC, -97.2% (active); in the assay on NCI-H522 lung, -85.7% (active); in the assay with A549/ATCC NSCLC, -96.6% (active). The growth in the assay with 786-0 renal is -91.8% (active); in the assay on DU-145 prostate it was -87.8% (active); in the assay with K-562 leukemia it was -73.2% (active); with MALME-3M melanoma it was -84.9% (active); in the assay on MDA-MB-231 breast, -96.6% (active); in the assay on RXF 393 renal, -93.9% (active). The growth in the assay with SF-268 CNS is -54.4% (active); with SF-295 CNS it was -90.5% (active); in the assay with SF-539 CNS, -98.5% (active); in the assay with UACC-257 melanoma it was -86% (active); in the assay with M14 melanoma it was -86.1% (active).
Regarding `N#Cc1c(N)nc(Nc2nc3ccccc3[nH]2)nc1-c1ccc(Cl)cc1`, the growth in the assay with NCI-H23 lung is 101%; in the assay with NCI-H226 lung, 81.2%; in the assay with NCI-H322M lung, 117%; in the assay on HOP-62 NSCLC it was 112%; in the assay with HOP-92 NSCLC, 78.4%; in the assay on NCI-H522 lung, 90.4%. The growth in the assay on A549/ATCC NSCLC was 105%; in the assay on COLO 205 colon, 94.7%; with DU-145 prostate, 123%; with K-562 leukemia, 92.3%; with MALME-3M melanoma it was 125%; in the assay on MDA-MB-231 breast, 106%. Moreover, the growth in the assay with RXF 393 renal is 114%; in the assay with SF-268 CNS, 101%; in the assay on SF-295 CNS it was 112%; with SF-539 CNS, 111%; in the assay with UACC-257 melanoma, 109%; in the assay on M14 melanoma, 103%.
On to `Cc1nn(-c2ccccc2)c(N)c1N=C1NC(=O)/C(=C/c2ccc(Cl)cc2)S1`, for which the growth is 78.2% in the assay on NCI-H23 lung; 83.5% with NCI-H226 lung; 81.8% in the assay with NCI-H322M lung; 92.6% in the assay on NCI-H460 lung; 79.9% with HOP-92 NSCLC; 87.1% with NCI-H522 lung. The growth in the assay with A549/ATCC NSCLC was 80.6%; in the assay on 786-0 renal it was 94.7%; in the assay on COLO 205 colon, 88.4%; in the assay with DU-145 prostate it was 86.9%; in the assay with K-562 leukemia, 73.2%; in the assay on MALME-3M melanoma, 87.4%. The growth with MDA-MB-231 breast was 105%; in the assay with RXF 393 renal, 109%; in the assay on SF-268 CNS, 83.7%; in the assay on SF-295 CNS, 86.5%; with SF-539 CNS, 81%; in the assay on UACC-257 melanoma, 105%.
In the case of `N#CCCCCCCCCCCC#N`, the growth in the assay with NCI-H23 lung is 93.8%; in the assay with NCI-H226 lung it was 111%; in the assay with NCI-H322M lung it was 114%; in the assay with HOP-62 NSCLC, 104%; with NCI-H522 lung, 86%; in the assay on A549/ATCC NSCLC, 93.3%. Also, the growth in the assay on 786-0 renal was 99.9%; with COLO 205 colon it was 111%; with DU-145 prostate it was 106%; in the assay with K-562 leukemia it was 103%; with MALME-3M melanoma it was 139%; in the assay with MDA-MB-231 breast it was 105%. Besides, the growth in the assay on RXF 393 renal is 113%; in the assay on SF-268 CNS, 109%; in the assay with SF-295 CNS, 92%; with SF-539 CNS it was 108%; in the assay on UACC-257 melanoma, 87.7%; with M14 melanoma, 103%.
For the molecule `O=C(CCl)c1ccc2c(c1)CCCC2`, the growth in the assay with NCI-H23 lung is 105%; in the assay on NCI-H226 lung, 108%; in the assay on NCI-H322M lung, 94.3%; with HOP-62 NSCLC, 107%; in the assay on A549/ATCC NSCLC it was 101%; with 786-0 renal it was 90.6%. The growth was 113% in the assay with COLO 205 colon; 110% with DU-145 prostate; 72.1% in the assay with K-562 leukemia; 80.8% in the assay with MALME-3M melanoma; 103% in the assay on MDA-MB-231 breast; 99% with RXF 393 renal. For the same molecule, the growth is 104% with SF-268 CNS; 70.2% with SF-295 CNS; 90.8% in the assay on SF-539 CNS; 98.1% in the assay with UACC-257 melanoma; 95.5% with M14 melanoma.
Consider `CCCCN(CCCC)CCCNc1c2c(nc3ccc(Cl)cc13)CCCC2`, for which the growth was 82% in the assay with NCI-H23 lung; 100% in the assay on NCI-H226 lung; 95.4% in the assay on NCI-H322M lung; 86.6% in the assay with HOP-62 NSCLC; 80.1% in the assay on NCI-H522 lung; 94.6% with A549/ATCC NSCLC. For the same molecule, the growth was -69.6% (active) in the assay on 786-0 renal; 77.4% with COLO 205 colon; 107% in the assay with DU-145 prostate; 72.8% in the assay with K-562 leukemia; 126% in the assay on MALME-3M melanoma; 70.5% in the assay on MDA-MB-231 breast. Further, the growth in the assay on RXF 393 renal was 109%; with SF-268 CNS, 92.3%; in the assay with SF-295 CNS it was 90.1%; in the assay on SF-539 CNS, 100%; in the assay on UACC-257 melanoma, 105%; in the assay on M14 melanoma, 98%.
Regarding `Cc1ccc(S(=O)(=O)Nc2cccc(Cn3c(=O)[nH]c4ccc(Oc5ncccn5)cc4c3=O)c2)cc1`, the growth in the assay on NCI-H23 lung was 85.4%; with NCI-H226 lung it was 86.1%; with NCI-H322M lung, 79.9%; with HOP-62 NSCLC, 72.2%; in the assay on HOP-92 NSCLC it was 62.9%; with NCI-H522 lung, 33.6%. Moreover, the growth with A549/ATCC NSCLC was 90.7%; in the assay with 786-0 renal, 95.9%; in the assay on DU-145 prostate it was 95.6%; in the assay on K-562 leukemia it was 26.6%; in the assay with MALME-3M melanoma, 59.8%; in the assay on MDA-MB-231 breast, 77.4%. For the same molecule, the growth with RXF 393 renal is 80.5%; in the assay on SF-268 CNS, 82.3%; in the assay with SF-295 CNS, 74.4%; in the assay with SF-539 CNS it was 71.7%; with UACC-257 melanoma, 73.3%; in the assay on M14 melanoma, 59.1%.
With `O=C(Nc1cccc(Cn2c(=O)[nH]c3ccc(Oc4ncccn4)cc3c2=O)c1)c1cc(Cl)cc(Cl)c1`, the growth was 74.1% with NCI-H23 lung; 44.2% in the assay with NCI-H226 lung; 57.7% in the assay on NCI-H322M lung; 71.6% in the assay on HOP-62 NSCLC; 44.1% with HOP-92 NSCLC; 49.3% in the assay on NCI-H522 lung. The growth is 56% in the assay with A549/ATCC NSCLC; 72.6% in the assay on 786-0 renal; 68% in the assay with DU-145 prostate; 4.32% (active) in the assay on K-562 leukemia; 30.5% in the assay on MALME-3M melanoma; 39.3% in the assay on MDA-MB-231 breast. Besides, the growth with RXF 393 renal was 31.9%; in the assay on SF-268 CNS, 69.1%; in the assay with SF-295 CNS, 64.6%; in the assay on SF-539 CNS, 11.8%; in the assay with UACC-257 melanoma it was 68.4%; with M14 melanoma it was 73%.
